The target of the test is furin, P09958. Description: furin cleavage Z-score vs untreated control; higher = more cleavage, active = 3.5 or more, inactive = 1 or less, 8 variable residues between constant flanks. The procedure, abridged:
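The cleavage Z-score was derived for purified furin acting on 8-mer peptides held on magnetic beads and fused to a cDNA oligonucleotide. Digests lasted 7.5, 15 or 30 min at 1:10 enzyme:substrate in 50 mM HEPES pH 7.5 with CaCl2 and NaCl. Sequencing counts of released DNA, log-transformed against furin-free reactions, were lowess-adjusted and scaled by median absolute deviation.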

This is one part of the list. How many sequences the whole screen found active is unknown.

furin, P09958, sequence (P09958 whole entry, the tested form may be a part): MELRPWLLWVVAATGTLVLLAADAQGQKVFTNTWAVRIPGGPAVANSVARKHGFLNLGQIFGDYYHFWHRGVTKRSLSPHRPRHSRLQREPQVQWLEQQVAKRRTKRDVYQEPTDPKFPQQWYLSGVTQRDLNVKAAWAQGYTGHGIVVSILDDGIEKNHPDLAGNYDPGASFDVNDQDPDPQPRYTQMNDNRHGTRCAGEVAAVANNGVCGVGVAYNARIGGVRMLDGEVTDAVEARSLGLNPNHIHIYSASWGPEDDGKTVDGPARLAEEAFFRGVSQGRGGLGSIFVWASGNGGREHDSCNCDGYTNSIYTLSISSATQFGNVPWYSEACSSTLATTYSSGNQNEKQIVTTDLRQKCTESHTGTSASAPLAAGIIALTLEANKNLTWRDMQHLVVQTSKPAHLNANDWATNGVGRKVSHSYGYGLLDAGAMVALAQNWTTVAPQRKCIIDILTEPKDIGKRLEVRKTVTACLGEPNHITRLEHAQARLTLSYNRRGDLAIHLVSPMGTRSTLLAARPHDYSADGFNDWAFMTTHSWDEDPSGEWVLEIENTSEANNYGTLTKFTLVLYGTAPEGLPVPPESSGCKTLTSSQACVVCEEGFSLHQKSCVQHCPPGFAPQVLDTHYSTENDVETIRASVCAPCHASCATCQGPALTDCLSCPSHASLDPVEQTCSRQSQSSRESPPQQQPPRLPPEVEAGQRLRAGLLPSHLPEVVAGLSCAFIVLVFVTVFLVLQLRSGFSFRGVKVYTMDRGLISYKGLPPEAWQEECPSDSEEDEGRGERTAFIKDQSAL

B1: FS-2737 (peptide)
chain: CARPERGARGAGNASASA
As to B1, the “furin cleavage Z-score” value is -0.85 (inactive) (7.5 min), 0.79 (inactive) (15 min) and 0.188 (inactive) (30 min).

B2: FS-491 (peptide)
chain: CARPERYRRHAGNASASA
For B2, the “furin cleavage Z-score” value is 12.7 (active) (7.5 min), 14.8 (active) (15 min) and 11.1 (active) (30 min).

B3: FS-1362 (peptide)
chain: CALLTRARRDAGNASASA
For B3, the “furin cleavage Z-score” value is, setting by setting: (7.5 min) 10.7 (active); (15 min) 11.2 (active); (30 min) 8.73 (active).

B4: FS-2739 (peptide)
chain: CARPMRPVGHAGNASASA
Take B4: the “furin cleavage Z-score” value runs as follows: (7.5 min) -0.34 (inactive); (15 min) -0.708 (inactive); (30 min) 1.89.

B5: FS-1264 (peptide)
chain: CARPERGPRGAGNASASA
With B5, the “furin cleavage Z-score” value runs as follows: (7.5 min) 1.01; (15 min) 0.671 (inactive); (30 min) 1.51.

B6: FS-3028 (peptide)
chain: CARPVRDCDDAGNASASA
For the sequence B6, the “furin cleavage Z-score” value runs as follows: (7.5 min) 0.136 (inactive); (15 min) 1.92; (30 min) 1.99.

B7: FS-1628 (peptide)
chain: CAEVDVQARDAGNASASA
In the case of B7, the “furin cleavage Z-score” value runs as follows: (7.5 min) -1.25 (inactive); (15 min) 0.00773 (inactive); (30 min) -1.04 (inactive).

B8: HC348 (peptide)
chain: CALLLFAGVDAGNASASA
Consider B8, for which the “furin cleavage Z-score” value reads like this: (7.5 min) -0.657 (inactive); (15 min) -0.224 (inactive); (30 min) -1.23 (inactive).

B9: FS-1066 (peptide)
chain: CARPERKRRDAGNASASA
For the sequence B9, the “furin cleavage Z-score” value runs as follows: (7.5 min) 14.3 (active); (15 min) 14.2 (active); (30 min) 10.6 (active).

B10: FS-3146 (peptide)
chain: CALLTRIPGFAGNASASA
For the sequence B10, the “furin cleavage Z-score” value by setting is: (7.5 min) -0.34 (inactive); (15 min) 0.0643 (inactive); (30 min) -0.495 (inactive).

B11: FS-48 (peptide)
chain: CAKVHRQRRDAGNASASA
For the sequence B11, the “furin cleavage Z-score” value is 6.48 (active) (7.5 min), 5.35 (active) (15 min) and 4.45 (active) (30 min).

B12: HC1912 (peptide)
chain: CATTPCSGEWAGNASASA
B12: the “furin cleavage Z-score” value by setting is: (7.5 min) -1.69 (inactive); (15 min) -0.859 (inactive); (30 min) 0.0519 (inactive).

B13: HC1986 (peptide)
chain: CAMVCCSMSYAGNASASA
On to B13, for which the “furin cleavage Z-score” value runs as follows: (7.5 min) 0.714 (inactive); (15 min) 1.46; (30 min) 0.242 (inactive).

B14: HC817 (peptide)
chain: CAIICDECHSAGNASASA
As for B14, the “furin cleavage Z-score” value runs as follows: (7.5 min) -0.464 (inactive); (15 min) -1.69 (inactive); (30 min) -0.782 (inactive).

B15: FS-1597 (peptide)
chain: CAKSRRARRDAGNASASA
With B15, the “furin cleavage Z-score” value is 7.96 (active) (7.5 min), 9.22 (active) (15 min) and 7.04 (active) (30 min).

B16: FS-544 (peptide)
chain: CAKDSRCDRDAGNASASA
On to B16, for which the “furin cleavage Z-score” value is -1.48 (inactive) (7.5 min), -1.29 (inactive) (15 min) and 0.34 (inactive) (30 min).

B17: HC1070 (peptide)
chain: CAQLAAPGAAAGNASASA
Consider B17, for which the “furin cleavage Z-score” value was -0.00694 (inactive) (7.5 min), -2.1 (inactive) (15 min) and -1.59 (inactive) (30 min).

B18: FS-1909 (peptide)
chain: CARMAREVAAAGNASASA
For the sequence B18, the “furin cleavage Z-score” value by setting is: (7.5 min) 6.15 (active); (15 min) 4.78 (active); (30 min) 6.63 (active).

B19: FS-2436 (peptide)
chain: CARPDRPVLKAGNASASA
As to B19, the “furin cleavage Z-score” value runs as follows: (7.5 min) -0.645 (inactive); (15 min) -0.376 (inactive); (30 min) -0.377 (inactive).

B20: FS-1724 (peptide)
chain: CARKFRDLLKAGNASASA
With B20, the “furin cleavage Z-score” value is -0.828 (inactive) (7.5 min), -1.86 (inactive) (15 min) and 0.751 (inactive) (30 min).

B21: HC565 (peptide)
chain: CAALDTEVAAAGNASASA
In the case of B21, the “furin cleavage Z-score” value was 1.05 (7.5 min), 0.0294 (inactive) (15 min) and -0.123 (inactive) (30 min).

B22: FS-2281 (peptide)
chain: CARMARNVLKAGNASASA
For B22, the “furin cleavage Z-score” value (7.5 min) is 2.27, the “furin cleavage Z-score” value (15 min) came to 2.22 and the “furin cleavage Z-score” value (30 min) was 4.88 (active).

B23: HC2179 (peptide)
chain: CAEPVTSTWVAGNASASA
Turning to B23, the “furin cleavage Z-score” value (7.5 min) is 1.29, the “furin cleavage Z-score” value (15 min) is -0.789 (inactive) and the “furin cleavage Z-score” value (30 min) was 0.354 (inactive).

B24: FS-1856 (peptide)
chain: CARKKRGYRDAGNASASA
Consider B24, for which the “furin cleavage Z-score” value (7.5 min) is 10.5 (active), the “furin cleavage Z-score” value (15 min) is 11.2 (active) and the “furin cleavage Z-score” value (30 min) was 8.83 (active).

B25: FS-2962 (peptide)
chain: CARKKREIRSAGNASASA
Take B25: the “furin cleavage Z-score” value is, setting by setting: (7.5 min) 14.3 (active); (15 min) 12.6 (active); (30 min) 10.5 (active).

B26: FS-2690 (peptide)
chain: CARKKKGKADAGNASASA
As for B26, the “furin cleavage Z-score” value reads like this: (7.5 min) 0.358 (inactive); (15 min) -1.8 (inactive); (30 min) -1.17 (inactive).

B27: FS-1284 (peptide)
chain: CASSNRLARFAGNASASA
B27: the “furin cleavage Z-score” value is 3.54 (active) (7.5 min), 4.58 (active) (15 min) and 6.02 (active) (30 min).

B28: FS-373 (peptide)
chain: CARFARYYRDAGNASASA
Consider B28, for which the “furin cleavage Z-score” value runs as follows: (7.5 min) 4.68 (active); (15 min) 4.65 (active); (30 min) 5.39 (active).

Values taken from the supplement of paper PMC3545927.
